In PubChem BioAssay AID720518 (National Center for Advancing Translational Sciences (NCATS), 2013):
Results filed as inconclusive are left out. A number with no mark means an inactive call. Calls follow the shape of the full dose curve.

test: qHTS for Inhibitors of Cell Surface uPA Generation: Wild-type Protective Antigen (WT-PrAg) Counterscreen for Cherry-picked Compounds; conditions: cells, WT protective antigen toxicity counterscreen; series mostly up to 115 µM; activity (protection): at the top concentration; also: 0% is about no effect

| Structure (SMILES) | activity (protection) [%] |
| --- | --- |
| CN(CC(=O)NCCCn1ccnc1)S(=O)(=O)c1ccc(Cl)cc1 | 0.0947 |
| CCOc1ccccc1CN1CCCC(CNS(=O)(=O)c2ccc(OC)cc2)C1 (stereo not given) | -1.27 |
| COC(=O)c1cc(CNC(=O)c2ccc(N3CCCC3)c([N+](=O)[O-])c2)ccc1OC | -1.8 |
| COCc1c(C(=O)Nc2nc(C)cs2)oc2ccccc12 | -2.04 |
| O=C(NCC1CCCO1)c1ccc(NC(=O)c2ccc([N+](=O)[O-])cc2)cc1 (stereo not given) | -0.124 |
| COc1ccc(Nc2nc(-c3ccccc3)c(C(=O)Nc3cccnc3)s2)cc1 | 6.98 |
| O=[N+]([O-])c1ccc(-c2cn3c(n2)SCC3)cc1 | -1.19 |
| CCOC(=O)Cc1csc(NC(=O)Nc2cccc(OC)c2)n1 | 2.04 |
| Cc1nc([N+](=O)[O-])cn1CCCCN1C(=O)c2ccccc2C1=O | -0.525 |
| COc1cc(C(=O)Nc2nnc(C)s2)cc(OC)c1OC | -1.63 |
| COc1ccccc1CNC(=O)CCn1c(=O)oc2ccccc21 | -0.71 |
| COc1ccc(C(=O)N[C@H](C(=O)NCc2cccs2)C(C)C)cc1 | -0.821 |
| O=C(COc1ccc(C(=S)N2CCOCC2)cc1)N1CCOCC1 | 0.626 |
| COc1cc(CNCc2ccc3c(c2)OCO3)c([N+](=O)[O-])cc1OC | 0.0004 |
| CCCc1nn2c(=O)cc(CSCC(=O)Nc3ccccc3)nc2s1 | 1.46 |
| COC(=O)C(CCSC)NC(=O)Cn1ncc2c(=O)oc3ccccc3c21 (stereo not given) | 0.643 |
| Cc1ccc(S(=O)(=O)N2CCC(C)CC2)cc1 | 0.504 |
| C=CC[n+]1c(/C=C/c2ccc(OC(C)=O)c(OC)c2)ccc2ccccc21 | -2.58 |
| Cc1ccnc(NS(=O)(=O)c2ccc(NC(=O)C3C4C=CC(C4)C3C(=O)O)cc2)n1 (stereo not given) | 0.708 |
| CCC(C)Nc1cc(C)nc2ncnn12 (stereo not given) | -0.604 |

| Structure (SMILES) | activity (protection) [%] |
| --- | --- |
| Cc1oc2c(Cl)c(Cl)c(O)c(CN(C)C)c2c1C(=O)c1ccc(Cl)cc1 | 2.01 |
| CCOc1ccc(-c2n[nH]c(=S)n2Cc2ccccc2)cc1 | -0.239 |
| O=C(CSc1ccc(Cl)cc1)Nc1ccc(C2SCCS2)cc1 | 1.42 |
| Cc1cccc(C(=O)Nc2cc(=O)n(C)c(=O)n2C)c1 | -1.45 |
| CCCNC(=O)COc1coc(CN2CCN(c3ccccc3OC)CC2)cc1=O | -0.447 |
| O=C(O)CC1(CC(=O)NCc2ccc(Cl)cc2)CCCCC1 | -0.619 |
| CCc1ccc(NC(=O)Cn2cnc([N+](=O)[O-])c2)cc1 | -0.969 |
| Clc1ccc(-c2nc3ccccn3c2CN2CCSCC2)cc1 | -2.3 |
| COc1cc(CNCCc2ccccc2)cc(Br)c1OCC(=O)Nc1ccccc1C | -1.07 |
| COc1ccc2c(ccn2S(=O)(=O)c2ccccc2)c1 | -2.44 |
| Cn1c(=O)c(=O)n(C)c2cc(S(=O)(=O)CCC(=O)Nc3ccc(F)cc3)ccc21 | 0.666 |
| CC(C)c1ccc(NC(=O)COc2ccc(S(=O)(=O)N3CCOCC3)cc2)cc1 | 0.0707 |
| Cc1ccc(OCc2cc(C(=O)N(C)Cc3cc(C4CC4)n[nH]3)no2)cc1C | -1.75 |
| CCc1c(C)sc(NC(=S)N2CC(C)OC(C)C2)c1C(=O)OC (stereo not given) | 0.312 |
| Cc1ccccc1C(=O)NCC(=O)Nc1ccc(C)c(S(=O)(=O)N2CCCCCC2)c1 | -2.13 |
| O=C(c1cc([N+](=O)[O-])cc([N+](=O)[O-])c1)N(c1ccccn1)c1ccccn1 | -0.695 |
| Cc1noc(C)c1COc1ccc(C(=O)N2CCN(S(=O)(=O)c3ccc(Cl)cc3)CC2)cc1 | 3.98 |
| COc1ccc([C@@H]2[C@@H]3C(=O)N(C(C)(C)C)C(=O)[C@@H]3[C@]3(C)C(=O)N(c4cccc(Cl)c4)C(=O)N23)cc1 | 2.55 |
| CCC1Nc2ncnc(N3CCCCC3)c2N(Cc2ccc(Cl)cc2)C1=O (stereo not given) | 0.603 |
| CCCN1CCN(C2CCCCC2NS(=O)(=O)c2ccc(Cl)cc2)CC1 (stereo not given) | 9.95 |
